# The campaign covered roughly 340,000 compounds. About 3,300 (0.97%) were called active. The entries come from a sample that favours actives as a whole. Values without a mark were called inactive.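 How the source made its calls: active means maximum activity change below -70%; inconclusive means maximum activity change from -70% to -50%; inactive means maximum activity change above -50%.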
# Tested on: Potassium voltage-gated channel subfamily H member 2, brain isoform KCNH2 3.1 (human)
# Test: qHTS for Inhibitors of KCHN2 3.1: Mutant qHTS
# Details: U2OS KCNH2 3.1, thallium flux FluxOr; stronger effect = lower value
# In short: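 Measured as rate of thallium-driven FluxOr signal in transduced U2OS cells carrying the 3.1 channel, read kinetically for 2 min upon stimulation; values are rate constants scaled to DMSO control wells.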
# On the % scale 0 is the no-effect control and ±100 the full control effect.
row,Compound,activity change
1,O=C1C=C(c2cccc(Cl)c2)C[C@@H](c2ccc(F)cc2)C1,2.02%
2,O=C(O)C1=C(C(=O)O)C2CCC1C2,1.57%
3,CCc1cccc(CC)c1N1C(=O)CC(Sc2ccccc2N)C1=O (stereo unspecified),-2.21%
4,N#Cc1ccc(CN2CCN(CC(=O)Nc3ccccc3C(=O)NC3CC3)CC2)cc1,-103% (active)
5,C[C@H]1CN([C@@H](C)CO)C(=O)CCCn2nncc2CO[C@@H]1CN(C)S(=O)(=O)c1cccc(C#N)c1,-3.59%
6,Cc1ccccc1CN1CCN(C(=O)c2cccc(F)c2)CC1,-16.7%
7,CCOC(=O)CSc1nc(N2CCOCC2)c2c(c1C#N)CC(C(C)C)OC2 (stereo unspecified),9.26%
8,Cc1cccc(S(=O)(=O)N(C)C[C@@H]2OCc3cnnn3CCCC(=O)N([C@H](C)CO)C[C@@H]2C)c1,15.7%
9,COc1ccc(-c2ccc(CN3C(CC(C)C)C(=O)N(Cc4cn(CC5CCCCC5)nn4)CCS3(=O)=O)cc2)cn1 (stereo unspecified),-18%
10,COc1ccc2c(CN3CCN(S(=O)(=O)c4cccs4)CC3)cc(=O)oc2c1,-11.7%
11,CC(C)C1C2=C(CC(C)(C)CC2=O)ON1c1ccccc1 (stereo unspecified),-4.1%
12,CCOCCc1nn2c(=O)cc(CSCC(=O)Nc3cccc(C)c3C)nc2s1,4.66%
13,CC(=O)c1ccc(OCC(=O)N(C)C2CCS(=O)(=O)C2)cc1 (stereo unspecified),-6.59%
14,CCOC(=O)C(=Cc1ccccc1)C(=O)c1ccccc1,-13.1%
15,COc1ccc(F)c(-c2nc(CN3CCC(c4ccccc4)CC3)c(C)o2)c1,-31.2%
16,O=C(O)CCCN1C(=O)c2ccccc2Sc2ncccc21,-3.66%
17,Cc1cccc(N2C(=O)N3[C@H](c4ccc(F)cc4)[C@@H]4C(=O)N(C5CCCCC5)C(=O)[C@@H]4[C@]3(Cc3ccccc3)C2=O)c1,-81.5% (active)
18,Cc1csc(=O)n1CCC(=O)OCC(=O)Nc1ccc(N2CCOCC2)cc1,26.4%
19,CCc1nc2c(=O)[nH]cnc2o1,2.34%
20,CCOc1cc(/C=N/Nc2cc(C)nc3ccc(C)cc23)ccc1O,-2.46%
21,O=C(CCc1ccc(O)cc1)NN=Cc1cc(Br)ccc1O,1.97%
22,CCc1ccccc1OCC(=O)Nc1nnc(C2CC2)s1,-8.55%

row,Compound,activity change
1,Cc1ccc(C(c2nnnn2CS(=O)(=O)c2ccc(C)cc2)N2CCC(C(N)=O)CC2)cc1 (stereo unspecified),1.37%
2,COc1ccc(C2=NS(=O)(=O)N(C)C(C(=O)NC(C)c3ccccc3)=C2)cc1 (stereo unspecified),-85% (active)
3,O=C1c2cccc3cccc(c23)C(=O)N1CCCCCc1n[nH]c(=S)o1,-159% (active)
4,COc1ccc(C(=O)NCCn2nc(C)cc2C)cc1OC1CCN(C(C)=O)CC1,12.7%
5,O=C(CN1CCN(C/C=C/c2ccccc2)CC1)Nc1ccc(F)cc1F,-107% (active)
6,Cc1ccc([C@H]2C[C@H](O)[C@@H](n3cc(COC(=O)c4ccccc4)nn3)CN2CC2CCCCC2)cc1,1.72%
7,Cc1ccc(C(CNC(=O)Nc2cccc(C)c2)N2CCN(C)CC2)cc1 (stereo unspecified),3.75%
8,Cc1cc(Br)ccc1NC(=O)c1sc2ncn(CC(=O)N3CCN(c4ccccn4)CC3)c(=O)c2c1C,-4.47%
9,COC(=O)C[C@H]1C[C@@H]2c3cc(N(C)C)ccc3O[C@@H]2[C@H](CO)O1,2.06%
10,CCOc1ccc(NS(=O)(=O)c2ccc(C(=O)NCC3CCCO3)cc2)cc1 (stereo unspecified),3.29%
11,Cc1cccc(NC(=O)N(Cc2cc3cc(C)cc(C)c3[nH]c2=O)CC2COCCO2)c1 (stereo unspecified),-19.5%
12,O=C1c2ccccc2C(=O)N1CCCc1nc(-c2ccccc2)no1,6.34%
13,COc1ccccc1NC(=O)C1=C(C)Nc2nc3ccccc3n2C1c1cccs1 (stereo unspecified),1.01%
14,CC1CCCC(NC(=O)COC(=O)c2ccccc2C(=O)N(C)C2CCCCC2)C1C (stereo unspecified),7.73%
15,CCOC(=O)N1CCN(CCC(=O)Nc2ccccc2)CC1,12.9%
16,CCOC(=O)C1CCN(C(=O)c2ccc3c(=O)n4nc(Nc5ccccc5CC)sc4nc3c2)CC1,-6.19%
17,CCOC(=O)CSc1nnc(CNC(=O)c2ccco2)n1-c1ccc(F)cc1,-10.2%
18,CC(C)Oc1ccc(CCc2n[nH]c(=S)n2Cc2ccccc2)cc1,3.01%
19,CNC(=O)c1ccc(CN(C)C(=O)c2cc(C3CC3)nc3c2cnn3C(C)C)cc1,6.55%
20,O=C(CN1CCN(CC(=O)Nc2ccc3c(c2)OCO3)CC1)Nc1ccc(F)cc1,-109% (active)
21,CCOC(=O)C=Cc1ccc(C(=O)OCC)[nH]1,6.88%
22,Cc1ccc(S(=O)(=O)N2[C@@H](c3cccc(Cl)c3)C(C(=O)O)=CC[C@H]2c2ccc(Cl)c(Cl)c2)cc1,-2.17%

row,Compound,activity change
1,N#CCSc1ccccc1NC(=O)CN1C(=O)NC(CCc2ccccc2)C1=O (stereo unspecified),0.381%
2,CC(C)(C)c1ccc(C(=O)NCc2nnc(SCC(=O)N3CCCc4ccccc43)n2-c2ccccc2)cc1,-6.73%
3,C[C@H]1CN(c2ccc(Br)cc2)C(=O)[C@@H]1CC(=O)Nc1ccc(Br)cc1,0.444%
4,COc1ccc(-c2ccc(CN3C(CC(C)C)C(=O)N(Cc4cn(CC5CCCCC5)nn4)CCS3(=O)=O)cc2)cc1 (stereo unspecified),-16.5%
5,CSc1ncc(C(=O)Nc2ccc(C)cc2C)c(C)n1,-183% (active)
6,O=C(COc1ccc([N+](=O)[O-])cc1Cl)Nc1ccc2[nH]c(=O)[nH]c2c1,-113% (active)
7,CC(=O)c1ccc(NC(=O)N[C@@H](Cc2ccccc2)C(=O)O)cc1,0.757%
8,CSC1=NN(c2ccccc2)CN(c2ccccc2)N1C,-1.49%
9,COC(=O)[C@H](Cc1ccccc1)NC(=O)[C@@H]1C[C@H]1[C@@H](NC(=O)OCc1ccccc1)c1ccccc1,-95.1% (active)
10,CCOc1ccc(NC(=O)CN(C)C(=O)c2cccc(S(=O)(=O)N3CCCC3)c2)cc1OCC,0.537%
11,COc1ccc(NC(=O)CCCC2CCCCC2)c(OC)c1,8.96%
12,NC1=CC(=O)C(=O)c2cccnc21,-3.65%
13,O=S(=O)(Nc1ccccc1Br)c1cccs1,8.03%
14,COC(=O)C[C@H]1C[C@@H]2c3cc(NC(=O)Nc4ccccc4)ccc3O[C@@H]2[C@@H](CO)O1,4.16%
15,COc1ccc(Cn2nnc3c(=O)[nH]c(C4CCN(C(=O)c5ccccc5Cl)CC4)nc32)cc1,-29.8%
16,O=C(NCCOc1ccccc1)c1ccccc1F,2.92%
17,O=C(NCC(F)(F)F)c1ccc(S(=O)(=O)NCCc2ccc3c(c2)OCCO3)cc1,-2.33%
18,C[C@H](CO)N1C[C@H](C)[C@H](CN(C)C(=O)Nc2ccc3c(c2)OCO3)Oc2ncc(Br)cc2C1=O,12.1%
19,N#Cc1cccc(Nc2c3c(nc4ccccc24)CCCC3)c1,-94.8% (active)
20,Cc1cc(C)n(S(=O)(=O)c2cccc([N+](=O)[O-])c2)n1,8.67%
21,Cc1ccc(NC(=O)COC(=O)CN2CCSC2=O)cc1F,-8.22%
22,CCCCC(=O)Nc1ccc(C(=O)NCCCn2ccnc2)cc1,4.23%

row,Compound,activity change
1,CNC(=O)NC(=O)C(C)N1CCN(C/C=C/c2ccccc2)CC1 (stereo unspecified),-32.3%
2,O=C(Nc1ccc(N2CCOCC2)c(Cl)c1)c1ccc(S(=O)(=O)N2CCOCC2)cc1,-3.05%
3,O=C(Nc1ccc(F)c([N+](=O)[O-])c1)C1CC(=O)N(Cc2ccccc2)C1 (stereo unspecified),-5.91%
4,COc1ccc(C[C@H]2CN3C(=NC[C@H]3C)N2CCNC(=O)CCC2CCCCC2)cc1,-109% (active)
5,CCCNC(=O)c1ccc(N2CCC3(CC2)CC(c2cccc(Br)c2)=NO3)c(NC(=O)c2ccco2)c1,-83.4% (active)
6,O=C(Nc1cccc(C(=O)O)c1)/C(=C\c1ccccc1)NC(=O)c1ccc(Br)o1,3.42%
7,CCc1nccn1S(=O)(=O)c1cccc([N+](=O)[O-])c1,-98.3% (active)
8,O=C(Nc1ccc(C(=O)O)cc1)/C(=C/c1ccc([N+](=O)[O-])cc1)NC(=O)c1ccccc1,0.484%
9,O=C(NCCc1ccccc1)/C(=C\c1ccc([N+](=O)[O-])cc1)NC(=O)c1ccccc1,-33.9%
10,O=C(NCCCN1CCN(c2ccc(F)cc2)CC1)Nc1ccc([N+](=O)[O-])cc1,-86.7% (active)
11,CC(C)C1CCN(C(=O)C2CCC(=O)N(C3CCCCCC3)C2)CC1 (stereo unspecified),-5.43%
12,COC(=O)C(Cc1c[nH]c2ccccc12)NC(=O)CCNC(=O)c1ccco1 (stereo unspecified),3.09%
13,C[C@H]1CCC(=O)N([C@H](CSc2ccccc2)Cc2ccccc2)CC1,2.57%
14,C=CCn1c(SCC(=O)NC)nnc1C12CC3CC(CC(C3)C1)C2,-75% (active)
15,Cc1ccc2[nH]c(=O)c(CN(CC3COCCO3)C(=O)Nc3ccccc3C)cc2c1 (stereo unspecified),-106% (active)
16,CCOCCCN(C)C1CCN(C(=O)c2oc3ccccc3c2NC(=O)Cc2cccc([N+](=O)[O-])c2)CC1,-104% (active)
17,Nc1nnc(SCC(=O)NCC(=O)Nc2ccc(F)c(F)c2F)s1,-119% (active)
18,CNC(=O)C1CN(C(=O)c2cccc(S(=O)(=O)N3CCc4ccccc43)c2)c2ccccc2O1 (stereo unspecified),-2.85%
19,Cc1cc(=O)c2ccc(NC(=O)c3ccccc3)cc2[nH]1,3.07%
20,Cc1ccc([C@H]2N[C@]3(CCCN(CC4CCCCC4)C3=O)[C@H]3C(=O)N(Cc4ccccc4)C(=O)[C@@H]23)cc1,-5.04%
